From PubChem BioAssay AID1851 (National Center for Advancing Translational Sciences (NCATS), 2009) come the findings set out here.

The structures appear in SMILES notation. The campaign covered roughly 16,000 compounds. About 4,000 (25%) were called active. Another 26% or so got no clear call; they are omitted. These entries were drawn from the full list. Unmarked numbers belong to inactive results. The call rests on the fitted dose curve; in most records, active means well fitted curve in the direction sought with a large enough effect; inconclusive means small, poorly fitted or top-dose-only effect, or effect the other way; inactive means no such curve, though single readings can be large or run the other way.
On the % scale 0 is the no-effect control and ±100 the full control effect.

In this assay the target is Cytochrome P450 2C9 (Homo sapiens) (UniProt P11712). The experiment in a line: Cytochrome panel assay with activity outcomes. As to conditions: recombinant CYP, pro-luciferin dealkylation, luminescence, p450-cyp2c9; series mostly up to 57.1 µM; activity, negative = inhibition: at the top concentration.
Sequence of Cytochrome P450 2C9 (Homo sapiens) (P11712 whole entry, looked up): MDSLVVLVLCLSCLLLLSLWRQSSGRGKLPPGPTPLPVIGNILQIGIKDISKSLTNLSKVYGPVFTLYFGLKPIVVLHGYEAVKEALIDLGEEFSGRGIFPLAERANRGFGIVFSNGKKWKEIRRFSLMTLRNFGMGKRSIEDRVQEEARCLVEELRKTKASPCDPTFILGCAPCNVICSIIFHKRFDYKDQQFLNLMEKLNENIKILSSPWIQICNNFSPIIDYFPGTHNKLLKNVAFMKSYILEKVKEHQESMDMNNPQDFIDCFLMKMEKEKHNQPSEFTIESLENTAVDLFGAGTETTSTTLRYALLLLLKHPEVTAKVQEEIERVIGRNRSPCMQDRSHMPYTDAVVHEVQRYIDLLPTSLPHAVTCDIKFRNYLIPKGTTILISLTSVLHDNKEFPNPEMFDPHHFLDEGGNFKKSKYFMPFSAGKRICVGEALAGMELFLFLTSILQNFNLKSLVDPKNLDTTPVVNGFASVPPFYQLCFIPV
Turning to `CN(C)C(=O)c1ccc(-c2nc(NCc3cccnc3)c3ccccc3n2)cc1`, the activity, negative = inhibition is 8.86% [at 2.29 µM].

Consider `CCCn1nc(NC(=O)CC(C)C)c2cc3ccccc3nc21`, for which the AC50 (usually the midpoint of the concentration-response curve, whichever way the signal moves) is 2 µM (active).

Consider `CS(=O)(=O)c1ccc(/C=N\NC(N)=S)cc1`, for which the activity, negative = inhibition was -1.25% [at 11.4 µM].

Regarding `Cn1cccc1C(=O)N1CCC2(CC1)CCN(C(c1ccccc1)c1ccccc1)CC2`, the “activity, negative = inhibition” value was 12.5%.

Regarding `N#Cc1cccc(-c2cc(NCc3cccs3)ncn2)c1`, the activity, negative = inhibition is -9.65% [at 2.29 µM].

In the case of `COc1ccc(N2C(=O)CCC(C(=O)O)C2c2ccc(F)cc2)cc1` (stereo not drawn), the “activity, negative = inhibition” value was -15.9%.

As to `COC(=O)N1CCC2(CCCN(Cc3nccs3)C2)CC1`, the “activity, negative = inhibition” value was -13.7%.

For `COc1ccc2[nH]cc(CCNc3ncnc4ccc(-c5ccc6c(c5)OCO6)cc34)c2c1`, the AC50 is 0.126 µM (active).

`O=C(c1ccco1)N1CCN(C(=O)c2nn3cccnc3c2Cl)CC1`: the “activity, negative = inhibition” value was -8.31%.

Take `Nc1nc(SCC(=O)O)[nH]c(=O)c1N`: the activity, negative = inhibition was -6.53% [at 11.4 µM].

In the case of `N[C@@H](Cn1cc(F)c(=O)[nH]c1=O)C(=O)O`, the “activity, negative = inhibition” value is 8.3%.

Consider `NC(=NC1C2CC3CC(C2)CC1C3)Nc1ccc(I)cc1` (stereo not drawn), for which the AC50 entry is “inactive”.

In the case of `COc1ncc2nc(-c3cccs3)c(=O)n(-c3ccccc3)c2n1`, the “activity, negative = inhibition” value is -3.19%.

For `O=C1O[C@@H]([C@H](O)[C@H](O)[C@H](O)CO)[C@@H](O)[C@@H]1O`, the activity, negative = inhibition was -8.59% [at 11.4 µM].

`COc1ccc(Nc2ncc3c(n2)CC(c2ccc(C)cc2)CC3=O)cc1` (stereo not drawn): the AC50 is 5.01 µM (active).

For `C#CCCCO/N=C1/[C@H]2O[C@@H]2[C@@H](O)[C@H]2[C@H]1CCn1c(=O)n(C)c(=O)n12`, the activity, negative = inhibition was 4.28% [at 11.4 µM].

`CCOC(=O)CC(=O)CSc1nc(-c2cccnc2)cc(C)c1C#N`: the AC50 was 1.26 µM (active).

As for `CC(CC(=O)O)(CC(=O)O)c1ccccc1`, the activity, negative = inhibition was 13.9% [at 11.4 µM].

Take `Cc1ccc(S(=O)(=O)Nc2nc(C)c(NC(=O)Nc3ccc(Cl)cc3Cl)s2)cc1`: the AC50 was 7.94 µM (active).

In the case of `CCCCOc1ccc(C(=O)CCN2CCCCC2)cc1`, the AC50 is 2.51 µM (active).

For the compound `O=C(NCc1ccccc1)c1ccc(S(=O)(=O)N2CCCc3ccccc32)cc1`, the AC50 was 3.16 µM (active).

For the compound `COc1ccc2[nH]cc(CCNc3ncncc3-c3ccccc3C(F)(F)F)c2c1`, the AC50 was 0.1 µM (active).

For the compound `CCCn1c(=O)c2[nH]c(C3CCCC3)nc2n(CCC)c1=O`, the “activity, negative = inhibition” value is -16.3%.

In the case of `C=C1C(=O)O[C@@H]2[C@H]3O[C@]3(C)CCC=C(C)CC[C@@H]12`, the “activity, negative = inhibition” value is 12.2%.

`CC(C)CN1CCC2(CC1)CCN(C(=O)c1ccncc1)CC2`: the “activity, negative = inhibition” value is 4.6%.

On to `COC(=O)[C@@]1(Cc2ccc(F)cc2)[C@@H]2[C@@H](CC(=O)[C@H]2CC(=O)C(=O)N(C)C)CN1C(=O)c1ccccc1`, for which the AC50 is 20 µM (active).

Take `CC(C)(C)NC[C@@H](O)c1ccc(O)c(CO)n1`: the activity, negative = inhibition is 6.16% [at 11.4 µM].

In the case of `O=C(c1csnn1)N1CCC2(CC1)CCN(c1ncccn1)CC2`, the “activity, negative = inhibition” value is 6.9%.

`Cc1ccccc1CSc1nnc(-c2cccs2)n1Cc1ccco1`: the AC50 is 11.2 µM (active).

As to `COc1cccc([C@@H]2Oc3ccc(OC)cc3/C(=N/OC[C@@H](C)[C@H](OCc3ccccc3)C(C)C)[C@@H]2O)c1`, the AC50 is 3.98 µM (active).

In the case of `N=c1nc(N)nc(N)n1-c1ccc(S(N)(=O)=O)cc1`, the “activity, negative = inhibition” value is -1.26% [at 11.4 µM].

For `Cn1cccc1C(=O)N1CCC2(CC1)CCN(c1ccccc1)CC2`, the “activity, negative = inhibition” value is 10.5%.

As for `CCCn1c(=O)c2[nH]c(-c3ccc(OCC(=O)NCCN)cc3)nc2n(CCC)c1=O`, the “activity, negative = inhibition” value is -17.5%.

As for `Cn1cccc1C(=O)N1CCC2(CC1)CCN(c1cccc(-c3ccccc3)c1)CC2`, the “activity, negative = inhibition” value was 9.6%.

Regarding `Cc1cc(C2C(C#N)=C(N)OC3=C2C(=O)CC(C)(C)C3)c(C)s1` (stereo not drawn), the AC50 is 7.08 µM (active).

Regarding `N#Cc1cccc(NC(=O)N2CCCC3(CCN(C(=O)c4ccco4)CC3)C2)c1`, the AC50 is 3.98 µM (active).

On to `C#CCCCO/N=C1/C[C@@H](O)[C@@H](O)[C@@H]2[C@@H]3C(=O)N(C[C@@H]4CCCO4)C(=O)[C@H]3CC[C@@H]12`, for which the activity, negative = inhibition is 16.1% [at 11.4 µM].

With `COCCn1c(=O)c(-c2ccc(OC)cc2)nc2cnc(N3CCOCC3)nc21`, the “activity, negative = inhibition” value was 17.6%.

Turning to `N=C1/C(=C/c2cccs2)C(=O)N=C2SN=C(SCc3ccccc3)N12`, the AC50 is 0.316 µM (active).

In the case of `COC(=O)[C@@]1(Cc2ccccc2)[C@H]2c3cc(C(=O)N(C)C)n(Cc4ccsc4Br)c3C[C@H]2CN1C(=O)c1ccccc1`, the AC50 is 3.98 µM (active).

For the compound `Cc1ccc(N2CCN(CCC(=O)O)CC2)cc1`, the activity, negative = inhibition was 10.3% [at 11.4 µM].

Take `Cc1cc(C(F)F)n2ncc(C(=O)NCc3ccccc3C(F)(F)F)c2n1`: the “activity, negative = inhibition” value was -63.8%.

With `O=C(O)Cc1c(O)ccc2ccccc12`, the activity, negative = inhibition was -24.2% [at 11.4 µM].

Turning to `O=C(c1cc(O)c(O)c([N+](=O)[O-])c1)c1ccccc1F`, the AC50 is 1.26 µM (active).

Consider `CN1CCN(CCCN2c3ccccc3Sc3ccc(S(=O)(=O)N(C)C)cc32)CC1`, for which the AC50 entry was “inactive”.

Consider `COc1ccc(OC(=O)c2ccncc2)cc1`, for which the AC50 is 4.47 µM (active).

With `CN1C(C(=O)Nc2ccccn2)=C(O)c2ccccc2S1(=O)=O`, the AC50 is 3.98 µM (active).

On to `CC(C)(Oc1ccc(Cl)cc1)C(=O)Nc1ccncc1`, for which the AC50 was 0.501 µM (active).

As for `Nc1cc(=O)[nH]c(N)n1`, the “activity, negative = inhibition” value is 16.3%.

As to `COc1cccc([C@H]2Oc3ccc(OC)cc3/C(=N\OC[C@@H](O)[C@@H]3O[C@@H]4OC(C)(C)O[C@@H]4[C@H]3O)[C@@H]2O)c1`, the activity, negative = inhibition was -20.5% [at 11.4 µM].

On to `N#CCCSC(=S)[C@H]1CCCC1=N`, for which the activity, negative = inhibition is -3.69% [at 11.4 µM].

As for `CCn1c(SCC(=O)N/N=C/C=C\c2ccccc2[N+](=O)[O-])nnc1-c1ccccc1`, the AC50 entry is “inactive”.

`O=c1c(Cl)c(N2CCN(S(=O)(=O)c3ccc(F)cc3)CC2)cnn1-c1cccc(Cl)c1`: the “activity, negative = inhibition” value was -28.2%.

For the compound `Cc1nc(S(=O)(=O)N2CCOCC2)c(C#N)c(C)c1Cl`, the “activity, negative = inhibition” value is 32.3%.

Consider `Cc1ccc(/C=N/NC(=O)c2cccs2)cc1[N+](=O)[O-]`, for which the AC50 was 3.98 µM (active).

As to `N#Cc1cccc(NC(=O)N2CC[C@@]3(CCCN(C(=O)c4ccco4)C3)C2)c1`, the “activity, negative = inhibition” value is -3.61%.

For `Nc1nonc1-n1nncc1-c1ccccc1`, the “activity, negative = inhibition” value is -0.506%.

`Cc1c(C(=O)Nc2cccc(C(F)(F)F)c2)oc2ccc(S(=O)(=O)N3CCOCC3)cc12`: the AC50 was 1.41 µM (active).

As to `COc1cccc(C(=O)NCCN2CCN(c3ccc(Cl)cc3)CC2)c1`, the “activity, negative = inhibition” value is 14.4%.

For the compound `NCCCCC(=O)O`, the “activity, negative = inhibition” value was -13.6%.

Turning to `Cn1cnc([N+](=O)[O-])c1Sc1nc(N)nc2c1ncn2[C@H]1C[C@H](O)[C@@H](CO)O1`, the activity, negative = inhibition was -1.03% [at 11.4 µM].

`COC(=O)C/C=C\[C@@H](C)[C@@H](/C=N\OC[C@@H](O)[C@H]1O[C@H]2OC(C)(C)O[C@H]2[C@@H]1O)OC`: the activity, negative = inhibition was 8.96% [at 11.4 µM].

On to `Cc1ccc(-c2ccc(/C=N/NC(=S)Nc3ccccc3)o2)cc1[N+](=O)[O-]`, for which the AC50 was 3.98 µM (active).

With `CN(C)C(=O)c1ccc(-c2cncnc2NCCc2cnc[nH]2)cc1`, the activity, negative = inhibition is -10.2% [at 2.29 µM].

As to `CC(C)n1c(=O)c2c(O)cc(=O)oc2c2ccccc21`, the “activity, negative = inhibition” value is -4.52%.

For the compound `CCOC(=O)C(=Cc1ccc(-c2ccsc2C(=O)OC)o1)C(=O)OCC`, the AC50 was 1.26 µM (active).

With `Cc1cc2cc3c(cc2nc1SCC(=O)Nc1c(C)cccc1C)CCC3`, the AC50 was 4.47 µM (active).

For `Cn1c(CN2CCOCC2)nnc1SCc1ccccc1`, the “activity, negative = inhibition” value is 0.914%.

Take `Cc1ccc(NC(=O)CN(C)C(=O)CSc2n[nH]c(N)n2)cc1`: the “activity, negative = inhibition” value was -22.5%.

`COc1ccccc1CNc1ncnc2ccc(-c3ccoc3)cc12`: the activity, negative = inhibition was -19.5% [at 2.29 µM].

Take `O=C(NCCCN1CCC(Cc2ccccc2)CC1)C1CCN(S(=O)(=O)N2CCOCC2)CC1`: the “activity, negative = inhibition” value is -2.95%.

In the case of `COc1ccc(NC(C)=O)cc1NC(=O)CN1CCN(C2c3ccccc3-c3ccccc32)CC1`, the AC50 is 10 µM (active).

Take `O=C(c1cc(C(F)(F)F)cc(C(F)(F)F)c1)N1CCC2(CCN(Cc3nccs3)CC2)CC1`: the AC50 is 12.6 µM (active).

Turning to `C[C@@H]1OC2C3=C(C(=O)[C@H]4O[C@@H]4[C@H]3O)[C@@H]1[C@H]1[C@H](C)OC=C3[C@H](O)[C@H]4O[C@H]4/C(=N\OCc4ccccc4)[C@@]321`, the activity, negative = inhibition was 13.2% [at 11.4 µM].

Consider `Cc1ccc(C(c2nnnn2C2CCCC2)N2CCN3CCCC3C2)cc1` (stereo not drawn), for which the “activity, negative = inhibition” value is -15.1%.

Turning to `Cc1cccc(NC(=S)N(CCc2nc3cc(C)c(C)cc3[nH]2)Cc2cccnc2)c1`, the AC50 was 7.94 µM (active).

Regarding `Cc1cc(=O)n2c3ccccc3n(CC(O)CN3CCCCC3)c2c1C#N` (stereo not drawn), the “activity, negative = inhibition” value was -16.7%.

`COc1cccc(NC(=S)NN2CCN(C)CC2)c1`: the “activity, negative = inhibition” value is -10.9%.

In the case of `C[C@H]1CC(C)(C)C[C@@](OCCN2CCCCC2)(c2ccccc2)C1`, the activity, negative = inhibition is 5.46% [at 11.4 µM].

As for `CC/C(O)=C(\C#N)c1nnc2n1CCCCC2`, the “activity, negative = inhibition” value is -30.9%.

In the case of `CCOC(=O)N1CCN(C(=O)CCn2nc(-c3ccccc3)ccc2=O)CC1`, the “activity, negative = inhibition” value is -13.9%.

Consider `CCN=C(Nc1ccc(Cl)cc1)c1cccnc1`, for which the “activity, negative = inhibition” value is -9.1%.

As for `CCc1cc2c(nc1CC)CCN(CC/C(C)=N/OCC[C@@H]1C=C[C@H](OC(C)=O)[C@H](COC(C)=O)O1)C2`, the activity, negative = inhibition was -1.15% [at 11.4 µM].

On to `C=CCn1c(SCC(=O)Nc2c(C)n(C)n(-c3ccccc3)c2=O)nc2sc(C)c(-c3ccccc3)c2c1=O`, for which the concentration at half-maximal activity (AC50) is 14.1 µM (active).

On to `Cc1cc(C)cc(C(=O)N(C)[C@H](Cc2ccc(-c3ccccc3)cc2)C(=O)N[C@@H](Cc2c[nH]c3ccccc23)C(=O)O)c1`, for which the “activity, negative = inhibition” value is -24.1%.

Consider `CSC(=NC#N)N1CCN(c2ccc(Cl)cc2)CC1`, for which the AC50 is 5.01 µM (active).

As to `N#Cc1cccc(-c2nccc(-n3ccnc3)n2)c1`, the activity, negative = inhibition was 5.77% [at 2.29 µM].

In the case of `Cn1cccc1C(=O)N1CCC2(CC1)CN(Cc1cc(C(F)(F)F)cc(C(F)(F)F)c1)C2`, the AC50 is 15.8 µM (active).

In the case of `O=c1[nH]c(SCc2ccccc2[N+](=O)[O-])nc2nc[nH]c12`, the activity, negative = inhibition is 11.4% [at 11.4 µM].

For the compound `N=C(N)c1ccc(N=Nc2c(O)ccc3c2[nH]c2ccccc23)cc1`, the activity, negative = inhibition is -5.45% [at 11.4 µM].

Turning to `COc1cc(C(=O)N2CCN(C(=O)c3ccccc3)CC2)cc(OC)c1OC`, the “activity, negative = inhibition” value is -11%.

Consider `CCOC(=O)c1c(C)[nH]c2ccc3c(c12)CN1CCc2cc(OC)ccc2[C@@H]1O3`, for which the “activity, negative = inhibition” value is 8.04%.

For `O=C(O)c1nc(-c2ccccc2)[nH]c1C(=O)O`, the activity, negative = inhibition is -21.7% [at 11.4 µM].
